Consider 96 compounds from PubChem BioAssay AID1619 (SRMLSC, 2009).

SMILES strings stand for the structures. Hit rate of the full screen: of about 220,000 compounds, about 830 (0.38%) were called active.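 The calls were made as follows: active = compound inhibiting the enzyme by more than half at any dose during confirmatory dose-response retesting; inconclusive = strong single-dose inhibitors picked by rank but not retested; inactive = the rest.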 These entries were drawn from the full list. Measured potencies and affinities stand elsewhere.

The target in the experiment is Leucine aminopeptidase (Plasmodium falciparum (isolate 3D7)) (UniProt Q8IL11). As to the kind of experiment: P. falciparum M17LAP inhibitors, primary screen, biochemical, fluorogenic H-Leu-NHMec substrate, 1536-well (AID 1619).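 Also: plate controls were full reaction with DMSO carrier for no effect and no enzyme background for full effect.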 Conditions: recombinant M17LAP, H-Leu-NHMec fluorogenic kinetic assay; at 30 µM; hits give high values.
Sequence of Leucine aminopeptidase (Plasmodium falciparum (isolate 3D7)) (Q8IL11 whole entry, looked up): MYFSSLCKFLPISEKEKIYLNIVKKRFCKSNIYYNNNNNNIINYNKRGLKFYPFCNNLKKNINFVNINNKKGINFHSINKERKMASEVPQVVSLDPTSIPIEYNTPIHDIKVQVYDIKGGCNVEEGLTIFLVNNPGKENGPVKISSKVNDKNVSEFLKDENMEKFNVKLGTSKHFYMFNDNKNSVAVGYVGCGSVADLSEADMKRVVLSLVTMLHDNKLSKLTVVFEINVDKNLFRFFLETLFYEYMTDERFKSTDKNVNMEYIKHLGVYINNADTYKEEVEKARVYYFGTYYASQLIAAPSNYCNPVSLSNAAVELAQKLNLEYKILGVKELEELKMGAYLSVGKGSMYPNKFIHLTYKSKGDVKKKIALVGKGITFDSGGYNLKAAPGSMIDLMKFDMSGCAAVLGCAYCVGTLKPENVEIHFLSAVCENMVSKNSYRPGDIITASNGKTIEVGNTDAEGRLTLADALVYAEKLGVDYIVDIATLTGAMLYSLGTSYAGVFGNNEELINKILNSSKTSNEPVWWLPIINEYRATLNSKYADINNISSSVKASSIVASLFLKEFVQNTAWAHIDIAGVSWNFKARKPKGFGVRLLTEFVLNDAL
One may read the inhibition as the relative decrease from the control value, in per cent. As for `CCCCC(CC)C(=O)Nc1ccccc1C#N` (stereo unspecified), the inhibition is 2.15% (inactive).

For `CCOC(=O)C1CCCCN1Cc1cn[nH]c1-c1ccc(F)cc1F` (stereo unspecified), the inhibition is 0.93% (inactive).

Regarding `CCOC(=O)NC1(Nc2cccc(Cl)c2)Oc2ccccc2O1`, the inhibition is 13.3% (inactive).

As to `Cc1[nH]n(C(C)(C)C)c(=O)c1Sc1ccc(Cl)cc1`, the inhibition was -0.55% (inactive).

For the compound `Cc1[nH]n(-c2ccccc2)c(=O)c1-c1ccc(Cl)cc1`, the inhibition was 14.5% (inactive).

As to `O=C(CC1Oc2ccccc2NC1=O)NCc1ccccc1` (stereo unspecified), the inhibition is 2.31% (inactive).

For `CC(=O)NCCc1nc2ccccc2n1CCOc1ccccc1C`, the inhibition was -3.06% (inactive).

As for `COCc1cc(=O)n2[nH]c(-c3cccc(Br)c3)cc2n1`, the inhibition was 6.67% (inactive).

As to `O=C(O)c1cccc(NC(=S)N/N=C/c2ccccn2)c1`, the inhibition was 26.1% (inactive).

In the case of `COc1ccc(/C=N/NC(=S)Nc2cccc(C(=O)O)c2)cc1OC`, the inhibition was 38.7% (inactive).

For the compound `Cc1cccc(NC(=S)N/N=C/c2c[nH]c3ccccc23)c1`, the inhibition is 7.36% (inactive).

`O=C(O)c1cccc(NC(=S)N/N=C/c2cccc(O)c2)c1`: the inhibition is 56.3% (inactive).

For the compound `COc1cc(/C=N/NC(=S)Nc2cccc(C(=O)O)c2)cc(OC)c1OC`, the inhibition was 41% (inactive).

Turning to `COc1cc(/C=N/NC(=S)Nc2cccc(C(=O)O)c2)ccc1O`, the inhibition is 56.1% (inactive).

Take `CCCCCCCCC(=O)N/N=C(\C)c1ccc(O)cc1O`: the inhibition was 0.48% (inactive).

On to `Cc1ccccc1OCCn1cc(/C(N)=N/O)c2ccccc21`, for which the inhibition is 3.74% (inactive).

With `CCO[C@@H]1OC(C(=O)N2CCOCC2)=C[C@H](c2coc3ccccc3c2=O)[C@H]1CCCO`, the inhibition is -0.63% (inactive).

For `CC(=O)c1ccc(NC(=O)c2ccc(S(=O)(=O)c3ccccc3)cc2)cc1`, the inhibition was -3.53% (inactive).

`O=C(CC(Nc1ccc(F)cc1)c1ccccc1)c1ccccc1` (stereo unspecified): the inhibition is -9.06% (inactive).

Turning to `O=C(CN(Cc1ccccc1)C(=O)c1ccco1)NCc1ccc(F)cc1`, the inhibition is 4.59% (inactive).

For the compound `O=C(CSc1nc(-c2ccc(Cl)cc2)[nH]c(=O)n1)Nc1cccc(Cl)c1`, the inhibition is -10.8% (inactive).

Turning to `O=C(CSc1ccc(Cl)cc1)Nc1cccc(-c2nnc(-c3ccco3)o2)c1`, the inhibition was 6.07% (inactive).

Take `N#Cc1c(-c2ccccc2)nc(-c2ccccc2)[nH]c1=O`: the inhibition was 5.14% (inactive).

With `Cc1cccc(NC(=O)CSc2nnc(-c3ccccc3)n2N)c1C`, the inhibition was 1.89% (inactive).

As to `Cc1nc(SCC(=O)N2c3ccccc3Sc3ccccc32)n[nH]1`, the inhibition was 17.3% (inactive).

With `O=C(CSc1nc(O)cc(=O)[nH]1)N1c2ccccc2Sc2ccccc21`, the inhibition was 39.5% (inactive).

In the case of `N#Cc1c(N)nc(-c2ccccc2)nc1-c1ccccc1`, the inhibition is -4.62% (inactive).

`COCc1cc(C)nc(SCC(=O)Nc2cccc(C)c2C)c1C#N`: the inhibition was 6.16% (inactive).

As for `O=C(CCn1c(=O)oc2ccccc21)NC1=NCCS1`, the inhibition is 4.21% (inactive).

Take `C(=C\c1ccccc1)/C=N/N1CCN(Cc2ccccc2)CC1`: the inhibition was 3.39% (inactive).

On to `O=c1c2sccc2nc(SCc2cc(=O)n3ccccc3n2)n1Cc1ccccn1`, for which the inhibition is 18% (inactive).

For `O=C(CSc1ccc(Cl)cc1)Nn1cnnc1`, the inhibition was 8.97% (inactive).

`N#CCCN1CCN(S(=O)(=O)c2ccc(S(=O)(=O)NC3CCCC3)cc2)CC1`: the inhibition was 5.82% (inactive).

With `O=C(Cn1nc2n(c1=O)-c1ccccc1SC2)N/N=C/c1cccnc1`, the inhibition is 3.98% (inactive).

As for `COc1ccc(CN2C(=O)c3ccccc3C2=O)cc1C(=O)OC(C)C(=O)NC(N)=O` (stereo unspecified), the inhibition was -1.41% (inactive).

For the compound `CC(SC(=S)N1CCCC1)C(=O)O` (stereo unspecified), the inhibition is -0.65% (inactive).

For the compound `O=C(OCCN1CCOCC1)C(c1ccccc1)c1ccccc1`, the inhibition is -9.47% (inactive).

Consider `FC(F)(F)c1nnc2ccc(NCn3nnc4ccccc43)nn12`, for which the inhibition was 22.6% (inactive).

As to `O=C(c1cnc2n(c1=O)CCS2)N(C1CCCCC1)C1CCCCC1`, the inhibition was 11.3% (inactive).

`CC(C)C(C)(C#N)NC(=O)CSc1nc2scc(-c3ccc(F)cc3)c2c(=O)n1Cc1ccccc1` (stereo unspecified): the inhibition is 11.3% (inactive).

Regarding `COc1cccc(F)c1C(C[N+](=O)[O-])c1c(N)n(C)c(=O)n(C)c1=O` (stereo unspecified), the inhibition was 2.97% (inactive).

Regarding `N#CCOc1nc(N2CCCC2)nc(N2CCCC2)n1`, the inhibition is 1.35% (inactive).

As for `Cc1cc(OCC(=O)c2ccc(F)cc2)ccc1N1C(=O)CCC1=O`, the inhibition is -4.66% (inactive).

With `O=C(/C=C/c1ccco1)Nc1cccnc1Cl`, the inhibition is 5.61% (inactive).

Consider `O=C(/C=C/c1ccco1)Nc1ccccc1C(=O)O`, for which the inhibition was 27.5% (inactive).

With `COc1ccccc1NS(=O)(=O)c1cccc(C(=O)N/N=C/c2ccccc2OCC(=O)O)c1`, the inhibition was 16.5% (inactive).

For `CCN(CC)S(=O)(=O)c1cccc(C(=O)N/N=C/c2ccccc2OCC(=O)O)c1`, the inhibition was 13.9% (inactive).

Take `COc1ccc(S(=O)(=O)Nc2ccc3oc(C)c(C(=O)O)c3c2)cc1`: the inhibition was 6.21% (inactive).

Consider `O=C(O)c1cc(S(=O)(=O)Nc2ccc3oc(=O)sc3c2)ccc1O`, for which the inhibition is 51.1% (inactive).

In the case of `COCCOC(=O)c1c(C)oc2ccc(NS(=O)(=O)c3ccc(C(=O)O)cc3)cc12`, the inhibition is 32.9% (inactive).

In the case of `COCCOC(=O)c1c(C)oc2ccc(NS(=O)(=O)c3ccc(C)cc3)cc12`, the inhibition is 2.98% (inactive).

Take `Cc1cc(C(=O)CN2C(=O)C(=O)N(Cc3ccccc3)C2=O)c(C)n1-c1ccc2c(c1)OCCO2`: the inhibition is -11.2% (inactive).

On to `CC(C)c1nc(SCC(=O)Nc2c[nH]c(=O)[nH]c2=O)c2cnn(-c3ccccc3)c2n1`, for which the inhibition is -6% (inactive).

Consider `CC(=O)OCC(=O)Nc1ccccc1OC(F)F`, for which the inhibition is -2.65% (inactive).

With `Cc1ccc(CNC(=O)C2CCCN(c3nc4ccsc4c(=O)s3)C2)cc1` (stereo unspecified), the inhibition is -6.15% (inactive).

Turning to `C#CCOCCOCCOCCNc1nc(N2CCN(C(=O)C([C@@H](C)CC)n3cc(C(N)CO)nn3)CC2)nc(N2CCN(C(=O)[C@H](CCC(=O)O)n3cc(C(N)CC(C)C)nn3)CC2)n1` (stereo partly specified), the inhibition was 2.95% (inactive).

For `O=C(N=C1c2ccccc2CN1c1ccc(F)c(F)c1)c1cccnc1`, the inhibition was 3.87% (inactive).

On to `Cc1ccc(C(=O)Nc2c(C)cc(-c3ccc(Cl)cc3)oc2=O)cc1`, for which the inhibition was 2.9% (inactive).

For the compound `CC1(CCc2ccccc2)NC(=S)N(c2ccccc2)N1` (stereo unspecified), the inhibition was 10.2% (inactive).

In the case of `CCCCCC(=O)NNC(=S)NC(=O)c1ccccc1[N+](=O)[O-]`, the inhibition is 14.3% (inactive).

`O=C(CNC(=S)NC(=O)c1cccc([N+](=O)[O-])c1)c1ccccc1`: the inhibition is -0.71% (inactive).

For `CCCCC(=O)NNC(=S)NC(=O)c1ccc([N+](=O)[O-])cc1`, the inhibition is 44.2% (inactive).

On to `CCCCCCCC(=O)NNC(=O)c1ccc([N+](=O)[O-])cc1`, for which the inhibition is 1.27% (inactive).

Consider `CCCCC(=O)Nc1cccc(NC(=O)c2cccc([N+](=O)[O-])c2)c1`, for which the inhibition is 5.17% (inactive).

As to `CCCCC(=O)NNC(=S)NC(=O)c1ccc(C)cc1`, the inhibition is 59.8% (inactive).

For the compound `CCCC(=O)Nc1ccc(C(=O)NNC(=O)c2cccc([N+](=O)[O-])c2)cc1`, the inhibition was 4.12% (inactive).

In the case of `Cc1cccc(NC(=S)NNC(=O)c2cccc([N+](=O)[O-])c2)c1`, the inhibition was 3.9% (inactive).

Take `O=C(CSc1nnc2sc3ccccc3n12)c1ccco1`: the inhibition is -1.98% (inactive).

`O=C(CC1SC(=NCCc2ccccc2)N(/N=C/c2cccs2)C1=O)Nc1ccc(Cl)cc1` (stereo unspecified): the inhibition was -1.78% (inactive).

For `c1ccc2c(-c3cc(C4CCNCC4)[nH]n3)cccc2c1`, the inhibition was -3.07% (inactive).

Regarding `CCCc1cc(C(=O)NCc2ccco2)no1`, the inhibition was -5.04% (inactive).

Regarding `COc1ccccc1CC(=O)NNC(=O)c1cccs1`, the inhibition is -2.69% (inactive).

Turning to `O=C(CSc1nccc(=O)[nH]1)N1CCN(c2ccccc2)CC1`, the inhibition is 5.66% (inactive).

Turning to `CCOC(=O)COc1ccc(S(=O)(=O)Nc2ccc3c(c2)OCCO3)cc1`, the inhibition was 2.78% (inactive).

For the compound `COc1ccc2nc(NC(=O)CSc3nccc(C)n3)sc2c1`, the inhibition is 1.42% (inactive).

Turning to `Cc1cc(=O)[nH]c(SCC(=O)Nc2ccc(C(=O)O)cc2)n1`, the inhibition is 8.39% (inactive).

As for `Cc1cc(C)nc(NC(=O)CSc2nccc(C)n2)n1`, the inhibition is 5.87% (inactive).

Consider `COc1ccc(NC(=O)CSc2nc(C)cc(C)n2)cc1`, for which the inhibition was 44% (inactive).

On to `Cn1c(SCC(=O)Nc2ccc(Br)cc2)nc(O)cc1=O`, for which the inhibition was 10.4% (inactive).

Take `COc1ccc(NC(=O)CSc2nc(C)cc(C(F)(F)F)n2)cc1`: the inhibition is 19% (inactive).

With `COC(=O)c1ccc(NC(=O)CSc2nc(C)cc(=O)[nH]2)cc1`, the inhibition is 35.4% (inactive).

`Cc1ccc(NC(=O)CSc2nc(O)cc(=O)n2C)cc1`: the inhibition is 7.3% (inactive).

In the case of `Cc1cc(C)n(-c2nnc(C)n2N)n1`, the inhibition is 1.79% (inactive).

As for `COc1ccc(-c2ccn(-c3cccc(F)n3)n2)cc1`, the inhibition is 10.6% (inactive).

For the compound `O=C(N/N=C/c1ccc2c(c1)OCO2)C(=O)Nc1ccccc1`, the inhibition is 5.86% (inactive).

With `CC(=O)c1ccccc1OCCn1nnc(-c2ccc(C)cc2)n1`, the inhibition is 12.1% (inactive).

On to `CCCOc1ccc(-c2c(C(=O)N/N=C/c3ccc(C)cc3)nnn2-c2nonc2N)cc1`, for which the inhibition was -4.98% (inactive).

For `CCOC(=O)C1=C(Nc2ccc(C)cc2)CC(C)(O)C(C(=O)OCC)C1c1ccccc1` (stereo unspecified), the inhibition was 0.02% (inactive).

Take `Cc1cc(C)nc(N2CCC(C(=O)Nc3nnc(C)s3)CC2)n1`: the inhibition was 1.03% (inactive).

Regarding `CC(C)(C)Nc1nc2cc([N+](=O)[O-])ccc2o1`, the inhibition is 2.86% (inactive).

`Cc1nn(-c2nnc(C)c(=O)[nH]2)c(C)c1SCC(=O)Nc1ccc(F)cc1`: the inhibition is 46.2% (inactive).

Regarding `Cc1cc(C)nc(SCC(=O)Nc2ccc(N3CCOCC3)cc2)n1`, the inhibition was 24.8% (inactive).

As to `Cc1nn(-c2nnc(C)c(=O)[nH]2)c(C)c1SCC(=O)Nc1ccc(C(C)C)cc1`, the inhibition is 63.3% (inactive).

`CCN(CC)c1ccc(NC(=O)CSc2nnc3nc(C)cc(C)n23)cc1`: the inhibition was 45.5% (inactive).

As for `COc1ccc(NC(=O)CSc2c(C)n[nH]c2C)cc1`, the inhibition was 21.7% (inactive).

For the compound `COc1ccc(NC(=O)CSc2ccc(C)cc2)cc1`, the inhibition is -1.37% (inactive).
